Records with an inconclusive call do not appear. Active and inactive are the calls of the source. Unless noted, the call rests on the fitted dose curve; in most records, active means well fitted curve in the direction sought with a large enough effect; inconclusive means small, poorly fitted or top-dose-only effect, or another doubt; inactive means no such curve, though single readings can be large; an effect the other way counts as inactive or inconclusive.

The nature of experiment [1]: S16 Schwann cell viability assay (CellTiter-Glo assay) (AID 624031).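 Further: native untransfected S16 rat Schwann cells; nearly all actives have a fitted effect of over 70% in size.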 The essentials:
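Rat S16 Schwann cells without reporter constructs received compound or DMSO for 24 h at 37 °C under 5% CO2. Cellular ATP was then quantified by CellTiter-Glo luminescence, with vehicle wells defined as 0% activity and cell-free wells as reference.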
For orientation: ATP-based viability assays read luminescence as a measure of living cells.

The nature of experiment [2]: S16 Schwann cell PMP22 intronic element firefly luciferase assay (AID 624032). Further: nearly all actives have a fitted effect of over 30% in size. In a few lines:
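Luciferase reporter of PMP22 intronic-element expression in stably transfected S16 rat Schwann cells, read by ONE-Glo luminescence after 24 h compound exposure at 37 C. Activity scaled between DMSO (0%) and positive-control PTC124; concentration-effect curves quality-classified.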

Experiment [3] can be described thus: S16 Schwann cell PMP22 intronic element beta-lactamase assay (AID 624044; calls by dose curve; further: nearly all actives have a fitted effect of over 15% in size). In a few lines:
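Rat S16 Schwann cells with beta-Lac driven by a PMP22 intronic element, compound-treated 24 h at 37 °C. LiveBLAzer FRET B/G read: 460 nm normalized to potassium clavulanate vs DMSO; 535 nm FRET as viability; concentration-effect curves classified.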

In a further experiment the test system is AA1029. Kind of experiment: qHTS profiling for inhibitors of Plasmodium falciparum proliferation (AID 504749). Further: nearly all actives have a fitted effect of over 60% in size. Further: potency means the concentration at half of the fitted maximal effect. The conditions noted are these: P. falciparum in erythrocytes, SYBR Green DNA, 72 h; series mostly up to 12.8 µM. The essentials: (§1)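 Three-day growth assay of blood-stage parasites in erythrocytes (0.3% parasitemia, 2.5% hematocrit) at 37 C, 5% CO2, quantified by SYBR Green DNA staining after overnight detergent lysis.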
(In qHTS, concentration-response curves come from the screen itself.)

A further experiment concerns CP211. The description is as above. The conditions noted are these: P. falciparum in erythrocytes, SYBR Green DNA, 72 h; series mostly up to 12.8 µM. In a few lines: as §1
Another experiment deals with CP215. Described as above. Particulars: P. falciparum in erythrocytes, SYBR Green DNA, 72 h; series mostly up to 28.7 µM. In a few lines:
as §1

A further experiment has as its system CP217. Described as above. Particulars: P. falciparum in erythrocytes, SYBR Green DNA, 72 h; series mostly up to 12.8 µM. The essentials:
as §1

A further experiment relates to CP252. The experiment is described as above. Particulars: P. falciparum in erythrocytes, SYBR Green DNA, 72 h; series mostly up to 12.8 µM. The essentials: as §1
The subject of the next experiment is CP260. The description is as above. The conditions noted are these: P. falciparum in erythrocytes, SYBR Green DNA, 72 h; series mostly up to 12.8 µM. In a few lines:
as §1

The subject of the next experiment is CP269. The description is as above. The conditions noted are these: P. falciparum in erythrocytes, SYBR Green DNA, 72 h; series mostly up to 12.8 µM. The essentials: as §1
The next experiment concerns CP315. The experiment is described as above. The conditions noted are these: P. falciparum in erythrocytes, SYBR Green DNA, 72 h; series mostly up to 12.8 µM. The essentials: as §1
The subject of another experiment is CP325. Described as above. The conditions noted are these: P. falciparum in erythrocytes, SYBR Green DNA, 72 h; series mostly up to 12.8 µM. In a few lines:
as §1

For another experiment, the system named is N140. The description is as above. The conditions noted are these: P. falciparum in erythrocytes, SYBR Green DNA, 72 h; series mostly up to 12.8 µM. The essentials: as §1
The next experiment has as its system P93_24. Described as above. The conditions noted are these: P. falciparum in erythrocytes, SYBR Green DNA, 72 h; series mostly up to 12.8 µM. The essentials: as §1
A further experiment deals with SC27B. The experiment is described as above. The conditions noted are these: P. falciparum in erythrocytes, SYBR Green DNA, 72 h; series mostly up to 12.8 µM. The essentials: as §1
In a further experiment the test system is TAB165. The experiment is described as above. The conditions noted are these: P. falciparum in erythrocytes, SYBR Green DNA, 72 h; series mostly up to 12.8 µM. In a few lines: as §1
The next experiment deals with W2. Described as above. Particulars: P. falciparum in erythrocytes, SYBR Green DNA, 72 h; series mostly up to 12.8 µM. In a few lines:
as §1

In experiment [4] the target is Nuclear receptor subfamily 1 group I member 3 (Homo sapiens) (UniProt Q14994). Kind of experiment: Primary qHTS for agonist of constitutive androstane receptor (CAR) against the NCATS DSHEA and TCM libraries (AID 1794839).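 Further: HepG2 cells expressing human CAR with a CYP2B6 reporter plus PK11195 antagonist.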 The essentials:
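Agonist mode in presence of hCAR antagonist PK11195 (0.75 µM final): test substances, 24 h, 37 °C, on HepG2-CYP2B6-hCAR cells. Same-well readouts: fluorescence viability, then ONE-Glo luminescence; CITCO as reference agonist.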

Experiment [5] addresses Cytochrome P450 3A4 (Homo sapiens) (UniProt P08684). Briefly: qHTS for inhibitors of CYP3A4 against the NCATS DSHEA and TCM libraries (AID 1919971).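 Further: inhibition lowers luminescence from luciferin made by CYP3A4.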 In a few lines:
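Light output from converted D-luciferin reports remaining CYP activity. Compounds preincubate with enzyme and substrate for 15 min; NADPH regeneration (1x final) runs the reaction for 30-45 min.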

Experiment [6] deals with Nuclear receptor subfamily 1 group I member 2 (Homo sapiens) (UniProt O75469). Kind of experiment: Dual reporter qHTS for agonist of Pregnane X Receptor (hPXR) against the NCATS DSHEA and TCM libraries: Luminescence readout (AID 1920059). In a few lines: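 Luminescent PXR reporter read (ONE-Glo) after a CellTiter-Fluor viability read, following 24 h, 37C treatment of HepG2 cells stably carrying hPXR-Luc.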
Nuclear receptor subfamily 1 group I member 2 (Homo sapiens), sequence (O75469 whole entry, looked up): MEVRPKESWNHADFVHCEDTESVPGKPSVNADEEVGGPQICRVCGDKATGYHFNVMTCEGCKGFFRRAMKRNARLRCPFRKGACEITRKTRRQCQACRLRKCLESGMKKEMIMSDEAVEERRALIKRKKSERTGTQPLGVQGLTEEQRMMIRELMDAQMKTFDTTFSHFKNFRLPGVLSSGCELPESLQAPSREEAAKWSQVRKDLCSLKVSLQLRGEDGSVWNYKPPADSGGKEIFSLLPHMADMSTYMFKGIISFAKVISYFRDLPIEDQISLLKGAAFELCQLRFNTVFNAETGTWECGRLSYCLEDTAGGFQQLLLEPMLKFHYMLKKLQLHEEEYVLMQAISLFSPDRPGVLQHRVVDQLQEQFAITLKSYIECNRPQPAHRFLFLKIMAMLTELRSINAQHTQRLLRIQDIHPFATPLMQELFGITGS

Cytochrome P450 3A4 (Homo sapiens), sequence (P08684 whole entry, looked up): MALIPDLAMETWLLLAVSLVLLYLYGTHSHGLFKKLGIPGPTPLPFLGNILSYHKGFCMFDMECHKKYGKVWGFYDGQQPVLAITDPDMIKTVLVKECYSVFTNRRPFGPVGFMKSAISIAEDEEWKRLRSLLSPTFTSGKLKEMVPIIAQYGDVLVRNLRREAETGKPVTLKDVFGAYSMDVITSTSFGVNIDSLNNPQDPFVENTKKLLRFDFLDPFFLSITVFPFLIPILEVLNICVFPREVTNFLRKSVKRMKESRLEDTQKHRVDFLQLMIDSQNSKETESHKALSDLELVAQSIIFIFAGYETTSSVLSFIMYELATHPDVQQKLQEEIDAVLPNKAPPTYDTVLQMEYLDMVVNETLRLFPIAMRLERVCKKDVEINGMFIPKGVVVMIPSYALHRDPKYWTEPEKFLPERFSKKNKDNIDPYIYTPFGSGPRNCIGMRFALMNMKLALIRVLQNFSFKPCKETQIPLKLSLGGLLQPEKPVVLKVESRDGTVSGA
Nuclear receptor subfamily 1 group I member 3 (Homo sapiens), sequence (Q14994 whole entry, looked up): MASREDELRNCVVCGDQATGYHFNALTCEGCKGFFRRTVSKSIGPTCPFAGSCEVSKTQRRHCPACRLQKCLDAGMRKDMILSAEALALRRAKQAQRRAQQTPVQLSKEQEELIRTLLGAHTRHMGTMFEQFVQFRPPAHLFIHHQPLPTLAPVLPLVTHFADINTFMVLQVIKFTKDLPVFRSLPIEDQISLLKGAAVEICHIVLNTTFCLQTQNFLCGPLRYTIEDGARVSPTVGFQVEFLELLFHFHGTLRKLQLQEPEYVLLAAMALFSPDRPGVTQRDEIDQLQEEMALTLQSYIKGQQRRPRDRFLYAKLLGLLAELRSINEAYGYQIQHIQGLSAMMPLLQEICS

Regarding `C[C@@H]1CCC[C@H](C)N1NC(=O)c1ccc(Cl)c(S(N)(=O)=O)c1`, the Potency result (in experiment [1]; in experiment [2]; in the experiment with AA1029; in the experiment with CP211; with CP215; in the experiment with CP217) was “inactive” in each case. Also, the Potency result in the experiment with CP252, in the experiment with CP260, in the experiment with CP269, with CP315, in the experiment on CP325 and in the experiment with N140 was “inactive” throughout. The Potency entry with P93_24, in the experiment on SC27B, in the experiment on TAB165 and in the experiment on W2 was “inactive” each time. Further, the outcome in experiment [3] was inactive.

Take `C=C[C@](C)(O)CCC=C(C)C`: the call in [4] was inactive.

For `COc1ccc2ccc(=O)oc2c1`, the molecule was called inactive in experiment [4], in experiment [5] and in [6].

With `C=C(C)[C@H]1CC=C(C)C(=O)C1`, the molecule was classed as inactive in [4], in [5] and in [6].

Consider `O=C(/C=C/c1ccc(O)c(O)c1)OC(Cc1ccc(O)c(O)c1)C(=O)O` (stereo not given), for which the molecule was classed as inactive in experiment [4], in [5] and in [6].

As for `CN(C)CC/C=C1\c2ccccc2CSc2ccccc21`, the Potency entry in [1] and in experiment [2] was “inactive” in each case. For the same molecule, the result in [3] was inactive. Further, the Potency in the experiment on W2 was 1.28 µM (active).

For the molecule `NC(Cc1c[nH]c2ccccc12)C(=O)O` (stereo not given), the molecule was classed as inactive in experiment [5] and in experiment [6].

On to `CN1[C@@H]2CC[C@H]1CC(OC(=O)[C@@H](O)c1ccccc1)C2` (stereo not given in full), for which the molecule was classed as inactive in experiment [3]. Moreover, the Potency result in the experiment with AA1029, in the experiment on CP211, in the experiment with CP215, in the experiment with CP217, in the experiment with CP252 and with CP260 was “inactive” in each case. The Potency entry with CP269, with CP315, with CP325, in the experiment with N140, in the experiment with P93_24 and with SC27B was “inactive” each time. For the same molecule, the Potency entry with TAB165 and in the experiment on W2 was “inactive” in each case.

`CN1CCCC[C@@H]1CCN1c2ccccc2Sc2ccc(S(C)=O)cc21` (stereo not given in full): the Potency entry (in [1]; in experiment [2]; in the experiment on AA1029; with CP211; with CP215; in the experiment on CP217) was “inactive” in each case. The Potency result in the experiment on CP252, in the experiment on CP260, with CP269, with CP315, in the experiment with CP325 and with N140 was “inactive” throughout. The Potency entry with P93_24, in the experiment with SC27B, in the experiment with TAB165 and in the experiment on W2 was “inactive” throughout. For the same molecule, in experiment [3], the molecule was classed as inactive.

Consider `CC[C@@]12CCCN3CCc4c(n(c5ccccc45)C(=O)C1)[C@H]32`, for which the Potency result (in experiment [1]; in experiment [2]; with AA1029; in the experiment on CP211; in the experiment with CP215; with CP217) was “inactive” each time. In addition, the Potency result in the experiment on CP252, in the experiment with CP260, in the experiment on CP269, in the experiment on CP315, in the experiment with CP325 and in the experiment on N140 was “inactive” throughout. Further, the Potency entry with P93_24, in the experiment on SC27B and in the experiment on TAB165 was “inactive” throughout.

Values taken from PubChem BioAssay (NCATS).
